Most compounds without a hit are left out; they make up all but 19% or so of the library.
ELG1 DNA repair = blocks ELG1-dependent DNA repair in HEK293T cells. HEK293T ELG1-luciferase reporter, luminescence, 16 h; DNA damage induced by 5-fluorouridine. Potency, µM (highest dose often 46.1 µM), for the others: at the highest dose activity change, negative = inhibition, actives largely listed as inhibitors. 330,000 tested, 2.3% active. AID 504467; further: potency means the concentration at half of the fitted maximal effect; nearly all actives have a fitted effect of over 55% in size
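Luminescence from the luciferase reporter, measured 30 min after ONE-Glo reagent at room temperature, was the read-out. Beforehand, 2,000 cells per well were exposed for 16 hr at 37 °C to 5-fluorouridine together with compound or vehicle.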
IL1B secr inh = blocks inflammasome-driven IL-1 beta release | THP-1 LPS/ATP IL-1B secretion, AlphaLISA, 16 h; stronger effect = lower value | 360,000 tested, 4.7% active | activity change, % at 57.5 µM; in the data active means activity change below about -50%; inconclusive means mostly about -30% to -49%
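THP-1 cells pretreated 1 hr with compounds (up to 57.5 uM final), then stimulated with LPS (250 ng/mL final) plus ATP (1.25 mM final); secreted IL-1B measured by AlphaLISA after 16 hr, decreased signal indicating inhibition.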
DT40 TDP1 no CPT = qHTS for Inhibitors of human tyrosyl-DNA phosphodiesterase 1 (TDP1): qHTS in cells in absence of CPT; DT40 Tdp1-/- hTDP1 cells, no CPT, ATP luminescence, 48 h; Potency, µM (titrated, usually from 46.2 µM), for the others: top-dose activity change, negative = growth inhibition, hits mostly inhibitors; AID 686978, 2013; 420,000 tested, 15% active; further: potency means the concentration at half of the fitted maximal effect; nearly all actives have a fitted effect of over 55% in size
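DT40 Tdp1-/-;hTDP1 cells, no CPT (DMSO vehicle only), 400 cells/well; compounds pin-transferred; ≥48 hr, 37 °C; CellTiter-Glo 30 min RT dark, luminescence read.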
HT1080 IDH1KD tx = HT-1080 IDH1 knockdown cell toxicity (counter line); 360,000 tested, 2% active; HT-1080 IDH1 knockdown viability, ATP luminescence, 48 h; Potency, µM (top dose mostly 46.1 µM), for inactives: top-dose activity, negative = toxicity, hits mostly cytotoxic;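 further: potency means the concentration at half of the fitted maximal effect; 0% = DMSO wells and -100% = cell-free medium wells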
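After a 2 h attachment period, IDH1KD HT-1080 cells took pin-transferred compound for 48 h at 37 °C; ATP-based luminescence after 10 min room-temperature reagent incubation reported viability.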
HT1080NT lethal = kills 2HG-producing HT-1080-NT fibrosarcoma cells | HT-1080-NT fibrosarcoma viability, CellTiter-Glo ATP luminescence, 48 h | 360,000 tested, 1.6% active | Potency, µM (doses to about 46.1 µM), without a hit: at the highest dose activity, negative = less viability, usual class: cytotoxic;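 further: NT is the 2HG producing partner of a matched IDH1 knockdown line; potency means the concentration at half of the fitted maximal effect; 0% = DMSO-treated cells and -100% = media-only wells without cells; nearly all actives have a fitted effect of over 55% in size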
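Viability by CellTiter-Glo luminescence after 48 h compound exposure at 37C of HT-1080-NT cells (750/well, RPMI, 5% FBS). % activity scaled between DMSO wells and medium-only wells, then curve-fitted and categorized by curve class.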
TDP1 cell CPT = growth inhibition of DT40 Tdp1-/-;hTDP1 cells with camptothecin (screen for TDP1 inhibitors); Potency, µM (titrated, usually from 46.2 µM), inactives show at the highest dose activity change, negative = growth inhibition, hits mostly inhibitors; 420,000 tested, 12% active; chicken DT40 Tdp1-/-;hTDP1 cells + 20 nM CPT, ATP luminescence, 48 h; further: potency means the concentration at half of the fitted maximal effect; nearly all actives have a fitted effect of over 55% in size
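Chicken DT40 Tdp1-/- cells stably complemented with human TDP1 were seeded at 400 cells/well in medium containing 20 nM camptothecin, exposed to pin-transferred compounds, and grown at 37 °C for at least 48 hr. Viability was read as ATP luminescence.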
* marks the source's active call; other numbers are inactive results; ? = inconclusive; . = no result given; ! = a repeat was not active; [ ] = another dose, or the depositor's remark. Unless noted, the call rests on the fitted dose curve; in most records, active means well fitted curve in the direction sought with a large enough effect; inconclusive means small, poorly fitted or top-dose-only effect, or another doubt; inactive means no such curve, though single readings can be large; an effect the other way counts as inactive or inconclusive. Unless noted, on the % scale 0 is the no-effect control and ±100 the full control effect.

SMILES	ELG1 DNA repair	IL1B secr inh	DT40 TDP1 no CPT	HT1080 IDH1KD tx	HT1080NT lethal	TDP1 cell CPT
Clc1ccc2nc(NCc3ccccc3)c3nncn3c2c1	.	.	-11.3%	.	.	11.2%
COc1ccccc1Cc1nc2ccccc2nc1SCC(=O)Nc1c(C)cccc1C	.	.	1.7%	.	.	-2.7%
CN1CCC(N(C)S(=O)(=O)c2ccc(NC(=O)COc3cccc(C(F)(F)F)c3)cc2)CC1	0.6%	-52.7*	?	-1.2%	-1.2%	?
O=C(OCc1ccccc1)/C(=C/c1cccc([N+](=O)[O-])c1)NC(=O)c1ccco1	?	-50.3*	-20.3%	-13.2%	-6.6%	?
O=c1[nH]nc(CNc2ccc(Cl)cc2Cl)c2ccccc12	-3.1%	3.7	?	?	-19.4%	?
CC(C)(C)c1ccc(NC(=O)COC(=O)c2ccccc2OCC(=O)Nc2ccc(Br)cc2)cc1	.	.	?	.	.	15.8µM*
C/C(=N\NC(=O)c1nc2ccccn2c1C)c1cc2ccccc2o1	-29.2%	4.9	?	-15.6%	-28.5%	-23.9%
O=S(=O)(Nc1nc2n(n1)C(c1ccc(F)cc1)C=C(c1ccccc1)N2)c1ccccc1 (configuration not stated)	.	.	20.6µM*	.	.	?
COc1ccccc1C1C(C(N)=O)=C(C)Nc2nc(-c3ccc(Cl)cc3)nn21 (configuration not stated)	?	-24.7	10.1%	-3.2%	-3.1%	2.8%
CCCN(C(=O)CSc1nnc(-c2ccc3c(c2)OCO3)o1)C1CCS(=O)(=O)C1 (configuration not stated)	.	-2.3	?	6.5%	1.5%	-26.4%
CCN(CC)S(=O)(=O)c1ccc(N2CCN(S(=O)(=O)c3ccc4c(c3)OCCO4)CC2)nc1	9.2µM*	-10.9	?	-22.4%	-11.4%	20.6µM*
COC(=O)c1cc(S(=O)(=O)N2CCN(c3ccc([N+](=O)[O-])cc3)CC2)c[nH]1	16.4µM*	2.3	?	3.4%	-1.2%	-42.4%
CC(=O)c1ccccc1NC(=O)COC(=O)CN1C(=O)C2CCCCC2C1=O (configuration not stated)	4.4%	23.4	-28.2%	0.0%	6.1%	0.1%
CC(C)Oc1nc(-c2ccccc2Cl)nc2ccccc12	7.7%	31.7	14.6µM*	?	-16.1%	?
CCC1CCCCN1CCCNC(=O)c1ccc2c(c1)N(Cc1ccc(Cl)cc1)C(=O)c1ccccc1S2(=O)=O (configuration not stated)	.	.	23.1µM*	.	.	23.1µM*
O=C1NN(c2ccccc2)C(=O)/C1=C/c1ccc(Sc2ccc(Cl)cc2)o1	4.1%	15.2	20.6µM*	-6.3%	-9.2%	?
OCCCn1c(-c2ccc(F)cc2)csc1=Nc1ccc(F)cc1	.	.	14.6µM*	.	.	9.2µM*
CC(C)C(N)c1csc(Nc2cc(Oc3ccccc3)ncn2)n1 (configuration not stated)	.	-90.9*	?	?	?	?
CCSC1OC(C(COC(C)=O)OC(C)=O)C(OC(C)=O)C1NC(C)=S (configuration not stated)	.	14.5	3.9%	25.4%	7.0%	18.2%
Nc1ccc2c(c1)OC1(CCCCC1)O2	0.7%	8.8	16.4µM*	15.6%	0.1%	?
COc1ccc(N(C)S(=O)(=O)c2cccc(C(=O)N3CCN(c4cccc(C)c4C)CC3)c2)cc1	.	?	16.4µM*	1.4%	6.9%	?
Cc1cc2c(cc1C)-n1c(-c3ccccc3)c3c(=O)n(C)c(=O)n(C)c3c1C(c1ccco1)N2 (configuration not stated)	.	.	-11.8%	.	.	-26.5%
Cc1cc(NC(=O)COC(=O)C2CC(=O)N(c3cccc(Cl)c3)C2)no1 (configuration not stated)	?	4.4	-15.7%	11.5%	22.0%	-21.5%
CCOc1cc(-c2ccc(OC(=O)c3ccc(OC)cc3)c(OC)c2)cc(=O)c2c(C)oc(C)c12	.	.	18.4µM*	.	.	14.6µM*
Cn1c(/C=C/c2ccccc2[N+](=O)[O-])nc2ccccc2c1=O	17.4%	-5.2	?	3.6%	0.6%	?
SMILES	ELG1 DNA repair	IL1B secr inh	DT40 TDP1 no CPT	HT1080 IDH1KD tx	HT1080NT lethal	TDP1 cell CPT
COc1ccc(CN2CCCC(C(=O)c3ccc(SC)cc3)C2)cc1Cn1cccn1 (configuration not stated)	?	-96.2*	?	?	?	?
O=C(CN1c2ccccc2Sc2ccccc21)NNC(=S)Nc1ccc(Cl)cc1	?	-7.5	-15.0%	?	?	0.5%
CC1CCCC(NC(=O)c2cccc(S(=O)(=O)N3CCOCC3)c2)C1C (configuration not stated)	.	-16.0	?	-1.0%	5.2%	?
Nc1cccc(-c2nc3cc(S(=O)(=O)c4ccc5oc(-c6cccc(N)c6)nc5c4)ccc3o2)c1	19.3%	-0.6	?	?	?	8.2µM*
CCCCNC(=O)CCCn1c(=O)c2ccccc2n(CC(=O)Nc2ccccc2OCC)c1=O	.	.	-1.2%	.	.	-2.3%
COc1ccc(S(=O)(=O)N(C)CC(=O)N2CCCC2)cc1OC	-2.2%	5.9	2.4%	2.4%	3.3%	16.3%
C=CC[C@H](CC(=O)N(CCO)Cc1ccccc1)C(=O)N[C@@H](COC(=O)[C@@H](CC=C)CC(=O)OC(C)(C)C)Cc1c[nH]c2ccccc12	18.3µM*	?	?	?	?	?
CCN(CC)c1ccc(NC(=O)CN2C(=O)c3cccnc3Sc3ccccc32)c(C)c1	.	.	13µM*	.	.	16.4µM*
Cc1ccc2oc(-c3cccc(N)c3)nc2c1	?	3.1	?	-13.8%	-9.2%	-0.7%
CCCc1c(C(=O)N/N=C/c2ccc(OCc3ccccc3)c(OC)c2)nnn1-c1nonc1N	8.3%	26.4	?	0.8%	9.2%	?
CC(C)c1c(C(=O)NCC2(N3CCCCC3)CCCC2)cnn1-c1nccc(-c2ccco2)n1	.	.	-2.2%	.	.	10.9%[9.04 µM]
c1ccc2nc3c(cc2c1)CCCC3	.	.	-13.2%	.	.	-0.4%
CC1CCN(C(=O)CCc2nnc3ccc(N4CCC5(CC4)OCCO5)nn23)CC1	4.6%	-7.9	13.9%	6.6%	1.3%	-2.7%
OC(c1cc(-c2ccc(C(F)(F)F)cc2)nc(C(F)(F)F)c1)C1CCCCN1 (configuration not stated)	?	-104.0*	6.51µM*	?	?	1.64µM*
O=C(CSc1cccc[n+]1[O-])Nc1cccc(S(=O)(=O)NC2=NCCCCC2)c1	15.5%	-0.9	4.6%	0.3%	0.1%	2.4%
C[C@H](CO)N1C[C@H](C)[C@H](CN(C)C(=O)Nc2ccnc(N3CCOCC3)c2)OCc2cnnn2CCCC1=O	.	31.7	-21.7%	1.4%	6.8%	6.5%
Cc1cccc(NC(=O)NCc2ccc3c(c2)cc(C)n3C)c1	-6.7%	-10.0	-24.2%	2.3%	-4.6%	?
